Data reported in PubChem BioAssay (NCI).
About 83,000 compounds went through this panel and 20% of them were active in at least one assay; those are over-represented in the sample as a whole.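 Plates (96-well) were seeded with cells, treated with compound at one concentration, and incubated for 48 hours before percent growth was determined.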 Activity calls are given as the source filed them. How the source made its calls: active means growth percent below 10; inactive means the rest.

How the values were obtained:
Test in all cases: NCI-60 one-dose screen, 48 h (100 = growth as untreated, 0 = no growth, -100 = all killed)
Conditions in all cases: 10 µM unless noted
[1] = tested on: DU-145 prostate
[2] = tested on: K-562 leukemia
[3] = tested on: MALME-3M melanoma
[4] = tested on: MDA-MB-231 breast
[5] = tested on: RXF 393 renal
[6] = tested on: SF-268 CNS
[7] = tested on: SF-295 CNS
[8] = tested on: SF-539 CNS
[9] = tested on: UACC-257 melanoma
[10] = tested on: M14 melanoma

Measured: growth

CNC(=O)c1cccc(Cn2nc(C)c(NC(=O)c3ccc(COc4ccc(C(F)(F)F)cc4C)cc3)c2C)n1
inactive: [1] 61.2% | [2] 30.4% | [3] 83.8% | [4] 75.2% | [5] 64.5% | [6] 61.2% | [7] 25.8% | [8] 72% | [9] 20.7% | [10] 53.7%

CC(C)(C)CC(C)(C)n1nnnc1C(NC12CC3CC(CC(C3)C1)C2)c1ccccc1 (stereo not given)
inactive: [1] 96.5% | [2] 73.1% | [3] 99.2% | [4] 81.4% | [5] 85.9% | [6] 83.3% | [7] 75.9% | [8] 95.7% | [9] 89.1% | [10] 82.8%

Cc1c(C(=O)NCCC(=O)NO)sc2ncnc(Nc3ccc(F)c(Cl)c3)c12
inactive: [1] 111% | [2] 113% | [3] 113% | [4] 103% | [5] 102% | [6] 96.5% | [7] 96.1% | [8] 98% | [9] 99.7% | [10] 105%

CCOC(=O)[C@@H]1CCCN(S(=O)(=O)c2ccc(S(=O)(=O)N(CC)CC)c(F)c2)C1
inactive: [1] 99% | [2] 37.4% | [3] 79.9% | [4] 92.9% | [5] 76.4% | [6] 85.9% | [7] 49.6% | [8] 88.8% | [9] 60.6% | [10] 76.2%

Brc1ccc2[nH]cc(-c3cncn3CCc3ccccc3)c2c1
inactive: [1] 68.1% | [2] 27.3% | [3] 65% | [4] 65.4% | [5] 38.1% | [6] 50.3% | [7] 37.7% | [8] 65.2% | [9] 48.3% | [10] 53.3%

O=C(CCN1CCCC1)Nc1ccc2c(NCc3ccccc3)c3ccccc3nc2c1
active: [1] -25% | [2] -14.3% | [3] -18.5% | [4] -14.9% | [5] -16% | [6] -2.23% | [8] 5.91% | [9] 1.08% | [10] 7.61%
inactive: [7] 15.5%

COc1ccc(OC)c(-c2cc(-c3ccc(Cl)cc3)c3c(N)c(C(=O)c4ccc(Cl)cc4)sc3n2)c1
inactive: [1] 107% | [2] 118% | [3] 89.7% | [4] 90.4% | [5] 115% | [6] 100% | [7] 99.2% | [8] 101% | [9] 98.2% | [10] 102%

O=[N+]([O-])CC(c1ccccc1)c1c[nH]c2ccccc12 (stereo not given)
inactive: [1] 84.1% | [2] 10% | [3] 57.3% | [4] 46.1% | [5] 64.3% | [6] 65.1% | [7] 44.1% | [8] 50.2% | [9] 55.8% | [10] 23.2%

COc1cccc(/C=N/NC(=O)c2cnn3c2NC(c2ccccc2)C3)c1Oc1ccccc1 (stereo not given)
inactive: [1] 89.8% | [2] 36% | [3] 75.3% | [4] 90.7% | [5] 82.1% | [6] 88.3% | [7] 63.3% | [8] 84% | [9] 86.3% | [10] 50.2%

CC(=O)N1c2ccccc2NC2=C(C(=O)NC2(C)C)C1c1ccco1 (stereo not given)
inactive: [1] 100% | [2] 77.1% | [3] 80.5% | [4] 96.4% | [5] 58% | [6] 77.2% | [7] 96.6% | [8] 94.6% | [9] 75.1% | [10] 68.6%

COc1cc2c(-c3cc4c(cc3CNCCc3ccc5c(c3)OCO5)OCO4)cccc2c(OC)c1O
inactive: [1] 95.8% | [2] 20% | [3] 103% | [4] 69.4% | [5] 74.9% | [6] 68% | [7] 92.2% | [8] 88.4% | [9] 96.1% | [10] 84.4%

CCN(Cc1ccccc1)c1ccc(C=O)cc1
inactive: [1] 110% | [2] 93.3% | [3] 117% | [4] 96.5% | [5] 88.6% | [6] 106% | [7] 114% | [8] 87.7% | [9] 106% | [10] 102%

C/C(=N\Nc1cc(C)nc2ccc(Br)cc12)c1ccc([N+](=O)[O-])cc1
inactive: [1] 64.8% | [2] 11.3% | [3] 123% | [4] 59.4% | [5] 68.6% | [6] 97.8% | [7] 49.4% | [9] 107% | [10] 84.6%
active: [8] -43.6%
